This passage reports growth results from PubChem BioAssay (NCI).

Compounds without any hit were thinned out: in the full panel of roughly 83,000, 20% have a hit.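 Single-concentration screen, 48 h exposure, 96-well plates. Endpoint: percent growth. Below 10 = active.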 Active and inactive are the calls of the source.

In the experiment the test system is MOLT-4 leukemia. Put plainly: NCI-60 one-dose screen, 48 h (100 = growth as untreated, 0 = no growth, -100 = all killed). The note with it: 10 µM unless noted. On the procedure: Growth inhibition of the MOLT-4 human tumor cell line is measured as a screen for anti-cancer activity. Cells are grown in 96 well plates and exposed to the test compound for 48 hours. Compounds are tested at a single concentration, which is 10^-5 M for most compounds. The reported endpoint is percent growth (GI% or GIPRCNT), where numbers from 0 - 100% represent growth inhibition, and numbers from -100% - 0 represent cell death. For example, a value of 40 represents 60% growth inhibition. A value of 0 means no net growth occurred over the course of the experiment. A value of -40 indicates 40% of cells at the beginning of the experiment died by the end of the experiment. A value of -100 means all cells are dead at the end of the experiment.
NCI-60 Human Tumor Cell Lines Screen was performed using the standard one-dose NCI protocol, which is described in more detail at https://dtp.cancer.gov/discovery_development/nci-60/default.htm.
Compounds with GIPRCNT values below 10 were considered active. Activity score was based on GIPRCNT using the following formula: […]
Score is 0 for GIPRCNT values of 100 or above, 50 for GIPRCNT values of 0, and 100 for GIPRCNT values of -100.
Consider `N/C(=N/N=C/c1ccccc1)N/N=C\c1ccccc1`, for which the growth was 30.4% (inactive). In the case of `O=S(=O)(O)c1ccc(N/N=C/c2ccccc2Cl)cc1` it was 103% (inactive); in that of `C=C1C(=O)O[C@H]2[C@H]1CC/C(COC(=O)C(=O)c1c[nH]c3ccc(OC)cc13)=C\CC[C@@]1(C)O[C@@H]21`, -28.2% (active). For `Cc1cc(/C=C\c2ccc3ccccc3[n+]2C)c(O)c2ncccc12`, the growth is 0.695% (active). For the compound `Cc1ccc2nc(NC(=O)CSc3nc(-c4ccccc4)c(C#N)c(=O)n3Cc3ccccc3)sc2c1`, the growth was 93.8% (inactive).

As to `Cc1cccc(Cc2cnc(NC(=O)c3ccc4nnsc4c3)s2)c1`, the growth is 90.2% (inactive).

Take `COc1cccc(-c2nc3sccn3c2-c2ccnc(NCCNS(=O)(=O)c3ccc(C(F)(F)F)cc3)c2)c1`: the growth is 13.7% (inactive). With `COc1ccc(C2CC(c3cccc(OC)c3)=NN2C(=O)c2cc(OC)c(OC)c(OC)c2)cc1` (stereo not given) the figure was 9.31% (active). On to `Cc1ccc2[nH]c(=O)c3c(c2c1)OC(N)=C(C#N)C31c2cc(Br)ccc2-c2ccc(Br)cc21`, for which the growth is 62.3% (inactive). On to `CCOC(=O)c1c(-c2ccc(Cl)cc2)c(C#N)c(=O)n(-c2ccccc2CC)c1N`, for which the growth is 70.3% (inactive).

On to `NS(=O)(=O)c1cnccc1Sc1ccncc1S(N)(=O)=O`, for which the growth was 86.3% (inactive).

In the case of `CCOC(=O)C/C(C)=N\NC(=O)c1ccncc1`, the growth was 93.9% (inactive). As for `Cc1nc2ccccc2c(/C=C/c2ccc(Cl)cc2)c1C(=O)/C=C/c1ccc(F)cc1`, the growth was 4% (active). Regarding `O=C1OC(c2nc3ccccc3s2)=C/C1=C\c1ccc(O)cc1`, the growth was 102% (inactive). On to `O=C(/C=C/c1ccc(Cl)nc1)c1ccc(Cl)cc1Cl`, for which the growth is 15.9% (inactive). In the case of `Fc1cnc(NC2CC2)nc1-c1cnc2ccc(N3CCOCC3)cn12` it was 2.32% (active). In the case of `CC(C)(C)OC(=O)Nc1ccc2c(c1)C(NC(=O)Nc1cccc(C#N)c1)CC(C)(C)O2` (stereo not given) it was 17.1% (inactive). With `O=C(COc1ccc(/C=C2\Oc3ccccc3C2=O)cc1)Nc1nc2c(s1)CCCC2`, the growth was -64.3% (active). With `NS(=O)(=O)c1ccc(-n2nc(C(=O)N/N=C\c3ccc(F)cc3)cc2-c2ccc(Cl)cc2)cc1` the figure was 89.2% (inactive).

Regarding `Cc1ccc(-c2cc(-c3cccnc3)[nH]c(=O)c2C#N)cc1`, the growth is 115% (inactive). As for `CN1C(=O)N(C)C2C1NN=c1s/c(=C\c3ccccc3)c(=O)n12` (stereo not given), the growth was 58.1% (inactive). For the compound `CN(C)c1ccc(/C=C/C(=O)c2cccc(Nc3nc(Nc4ccccc4)nc(Nc4ccccc4)n3)c2)cc1`, the growth was 80.6% (inactive). Take `Cn1c(-c2c(N)n(Cc3ccc(C(F)(F)F)cc3)c3nc(C#N)c(C#N)nc23)nc2ccccc21`: the growth is -16.8% (active). Regarding `Clc1ccc(-c2c3ccc(=[N+]4CCCCC4)cc-3oc3cc(N4CCCCC4)ccc23)cc1`, the growth is -32.1% (active). In the case of `CC(=O)OC1CCC2(C)C(=CC3C4CCC(=O)C4(C)CCC32)C1` (stereo not given) it was 103% (inactive). `CNS(=O)(=O)c1n[nH]nc1-c1cc(C(C)(C)C)c(O)c(C(C)(C)C)c1`: the growth was 96.9% (inactive). As to `O=C(CCc1nnc(CN(c2ccccc2)c2ccccc2)o1)c1nc2ccccc2[nH]1`, the growth was 55.7% (inactive).

In the case of `CCN(CC)CCN1C(=O)c2c(c(C)c3c(oc4cc(O)ccc43)c2C)C1=O`, the growth was -33.6% (active). For `CCOC(=O)/C=C/c1cc2cc(-c3csc4ccccc34)ccc2[nH]1`, the growth was 12.2% (inactive). Turning to `CCN(CC)CCCC(C)Nc1c2ccc(Cl)cc2nc2ccc(O)cc12` (stereo not given), the growth was 7.11% (active).

Consider `CCN(CC)CCN1CC(O)=C(c2nc(-c3ccc(Cl)cc3)cs2)C1=N`, for which the growth was 1.18% (active). Turning to `O=c1c2c3c(sc2n2c(-c4cc(-c5ccccc5)nn4-c4ccccc4)nnc2n1Cc1ccccc1)CCCC3`, the growth was 19.1% (inactive).

Regarding `Cc1c(C(=O)N[C@@H](Cc2ccccc2)C(=O)C(=O)NCCc2ccccc2)[nH]c2ccccc2c1=O`, the growth is 86.8% (inactive). Take `Cc1ccc(N2CCN(C(=S)c3cccs3)CC2)cc1`: the growth was 93.6% (inactive).

As for `c1ccc(-c2nc([P+](c3ccccc3)(c3ccccc3)c3ccccc3)c(N3CCOCC3)o2)cc1`, the growth is 7.65% (active).

With `O=C1CCC2=C3C4CCCCC4C(=O)C4CCCC(OC2C1)C34` (stereo not given), the growth is 7.03% (active).

Consider `Cc1ccc(S(=O)(=O)NCC[C@@H]2C[C@H]2c2cc3ccccc3s2)cc1`, for which the growth was 92.6% (inactive). In the case of `COc1ccc(N=C(c2ccccc2)C2C(=O)c3ccccc3C2=O)cc1` it was 49.2% (inactive); in that of `COc1cc(C(=O)/C=C/c2c(-c3ccc(F)cc3)nc3sc(C)cn23)cc(OC)c1OC`, -38.8% (active); in that of `CCN1C(=O)N(CC)C2Nn3c(s/c(=C4\C(=O)N(C)c5ccccc54)c3=O)=NC21` (stereo not given), 60.5% (inactive).
